From PubChem
Hits are enriched below; roughly 1.2% of the tested compounds scored in any of these assays.
RGS16-Gao – modulators of RGS16 binding to Galphao, primary screen, biochemical, human proteins, multiplexed bead flow cytometry; binding response (% of control), % at 10 µM; AID 1441, 2008; Regulator of G-protein signaling 16 (Homo sapiens) + Guanine nucleotide-binding protein …; 220,000 compounds, 0.38% hits; bead-based flow cytometry RGS16-Galphao binding, fluorescence; actives lie on both sides;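 also: Galphao activated by GDP with aluminum fluoride before binding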
Target sequence (O15492 whole entry, looked up): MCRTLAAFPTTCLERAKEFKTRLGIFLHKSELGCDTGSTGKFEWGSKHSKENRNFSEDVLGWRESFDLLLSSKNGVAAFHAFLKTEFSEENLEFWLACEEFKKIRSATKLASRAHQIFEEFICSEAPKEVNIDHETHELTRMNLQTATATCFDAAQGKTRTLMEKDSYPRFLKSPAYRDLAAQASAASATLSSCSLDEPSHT
Target sequence (P09471 whole entry, looked up): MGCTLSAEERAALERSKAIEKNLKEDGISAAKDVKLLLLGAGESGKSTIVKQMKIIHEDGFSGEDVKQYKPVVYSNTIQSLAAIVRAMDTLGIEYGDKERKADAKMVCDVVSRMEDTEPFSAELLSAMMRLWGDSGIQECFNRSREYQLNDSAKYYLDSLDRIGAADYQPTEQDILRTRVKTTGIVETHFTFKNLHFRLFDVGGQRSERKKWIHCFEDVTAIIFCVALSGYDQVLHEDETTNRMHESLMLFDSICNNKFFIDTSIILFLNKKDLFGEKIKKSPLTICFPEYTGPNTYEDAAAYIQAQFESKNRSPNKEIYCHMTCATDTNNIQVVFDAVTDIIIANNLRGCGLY
Avidin fluor – green autofluorescence of compounds with avidin beads – biophysical, 488/530 nm, flow cytometry, artefact control, profiling panel; fluorescence (KMESF) at 10 µM; AID 1775, 2009; 220,000 compounds, 0.38% hits; compound fluorescence 488/530 nm; active compounds read high; in the data active = fluorescence above about 47
RGS8-Gao reg – RGS8-Galphao binding modulators, primary screen, biochemical, multiplexed bead flow cytometry; actives lie on both sides; Guanine nucleotide-binding protein G(o) subunit alpha (Homo sapiens), P09471; response (percent of control binding), % at 10 µM; 220,000 compounds, 0.34% hits; AID 1423, 2008; in the data active = response below about 60% or above about 140%; inactive = in between;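 also: Galphao activated as the GDP aluminium fluoride complex binding bead-coupled RGS8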
GSH fluor – compound fluorescence on glutathione beads, profiling panel, artefact control, biophysical, 488/530 nm, flow cytometry; GSH beads flow cytometry, compound fluorescence 488/530 nm; active compounds read high; fluorescence (KMESF) at 10 µM; 190,000 compounds, 0.25% hits; AID 1776, 2009; in the data active = fluorescence above about 89;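 also: glutathione beads carrying GST-tagged Bcl family fusion proteins plus one bare bead set; values are compound well signal with DMSO vehicle wells as background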
RGS7-Gao – RGS7-Galphao binding modulators, primary screen, biochemical, multiplexed bead flow cytometry; Guanine nucleotide-binding protein G(o) subunit alpha (Homo sapiens), P09471; actives lie on both sides; binding response (% of control), % at 10 µM; 220,000 compounds, 0.35% hits; AID 1439, 2008; in the data active = binding response below about 49% or above about 150%; inconclusive = no clear call, values can overlap the other calls; inactive = in between;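 also: fluorescent Galphao held in activated GDP-AlF4 state binding bead-coupled RGS7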
RGS4-Gao reg – modulators of RGS4 binding to Galphao, primary screen, biochemical, multiplexed bead flow cytometry; 220,000 compounds, 0.33% hits; Guanine nucleotide-binding protein G(o) subunit alpha (Homo sapiens), P09471; actives lie on both sides; binding response (% of control), % at 10 µM; AID 1415, 2008; in the data active = binding response below about 49% or above about 150%; inactive = in between;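 also: fluorescent Galphao activated with aluminum fluoride binding bead-coupled RGS4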
RGS-Gao – modulators of RGS–Galpha-o binding, primary screen, biochemical, multiplexed beads, flow cytometry, RGS4/7/8/16/19; shares compounds with RGS16-Gao; multiplexed bead flow cytometry; RGS4–Galpha-o binding response, % at 10 µM; 1,600 compounds, 99% hits;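 also: fluorescently labeled Galpha-o bound to GDP with aluminium fluoride binding biotinylated RGS beads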
Biotin-avidin – disruption of biotin probe capture by avidin, counter-screen for RGS protein interaction modulators, biochemical, flow cytometry, bead-based; 1,700 tested, under 10 active; streptavidin beads, fluorescein-biotin binding; inhibition, % at 10 µM; AID 1783, 2009; shares compounds with RGS16-Gao;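 active = inhibition above 50%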;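 also: median green fluorescence of gated singlet beads compared with DMSO control wells; 0% = DMSO wells and 100% = complete loss of bead fluorescence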
RGS8-Gao confirm – RGS8-Galphao binding modulators, confirmation, biochemical, multiplexed bead flow cytometry, single concentration; bead-based flow cytometry RGS8-Galphao binding, fluorescence; actives lie on both sides; shares compounds with RGS16-Gao; binding response (% of control), % at 10 µM; AID 1836, 2009; 1,700 compounds, 3% hits; in the data active = binding response below about 72% or above about 130%; inactive = in between;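 also: Galphao activated as GDP AlF4 complex before binding bead RGS8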
RGS7-Gao single – RGS7-Galphao binding modulators, confirmation, biochemical, multiplexed bead flow cytometry, single concentration; shares compounds with RGS16-Gao; bead-based flow cytometry RGS7-Galphao binding; actives lie on both sides; response (percent of control binding), % at 10 µM; 1,700 compounds, 7.8% hits; in the data active = response below about 75% or above about 130%; inactive = in between;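 also: fluorescent Galphao activated with GDP and aluminum fluoride binding bead-coupled RGS7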
RGS16-Gao single – modulators of RGS16-Galphao protein binding, confirmation, biochemical, single concentration, multiplexed bead flow cytometry | shares compounds with RGS16-Gao | bead-based flow cytometry; actives lie on both sides | response (% of control binding), % at 10 µM | 1,700 compounds, 4% hits; in the data active = response below about 74% or above about 130%; inactive = in between;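 also: Galphao activated as the GDP aluminium fluoride complex binding bead-coupled RGS16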
RGS4-Gao single – modulators of RGS4-Galphao protein binding, confirmation, biochemical, single concentration, multiplexed bead flow cytometry; shares compounds with RGS16-Gao; actives lie on both sides; binding response (% of control), % at 10 µM; 1,700 compounds, 4% hits; in the data active = binding response below about 74% or above about 130%; inactive = in between
RGS19-Gao single – regulators of RGS19-Galphao binding, confirmation, biochemical, single point, multiplexed bead flow cytometry; shares compounds with RGS16-Gao; bead-based flow cytometry RGS19-Galphao binding; actives lie on both sides; response (percent of control binding), % at 10 µM; 1,700 compounds, 5% hits; AID 1841, 2009; in the data active = response below about 50% or above about 160%; inactive = in between;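 also: 100% = no compound control and 0% = blank background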
Numbers without * were called inactive; ? = inconclusive; · = not tested or not shown; [ ] = another dose, or the depositor's remark. Unless noted, no rule for the calls is given here.

SMILES	RGS16-Gao	Avidin fluor	RGS8-Gao reg	GSH fluor	RGS7-Gao	RGS4-Gao reg	Biotin-avidin	RGS8-Gao confirm	RGS7-Gao single	RGS16-Gao single	RGS4-Gao single	RGS19-Gao single	others
CC(=O)c1ccc(NC(=O)c2ccc(C)c(Br)c2)cc1	60	7	93	18	92	98	·	·	·	·	·	·
Cn1nc(C(F)(F)F)c(-c2ccc(F)cc2)c1NC(=O)c1ccco1	176*[activator]	61*	116	·	?	188*[activator]	0	97	74*	85	83	68
Fc1cccc(CSc2ccc(-c3ccco3)nn2)c1	90	8	95	18	95	95	·	·	·	·	·	·
COc1cccc(Nc2nnc(SCN3C(=O)c4ccccc4C3=O)s2)c1	551	12	153*[activator]	13	130	122	1	103	101	100	102	106	RGS-Gao=122*
O=C(COc1ccc(S(=O)(=O)N2CCOCC2)cc1)N1CCc2ccccc2C1	94	7	95	·	?	95	·	·	·	·	·	·
CC1(C)Cc2c(sc(NC(=O)/C=C/C(=O)O)c2C#N)CO1	103	4	102	·	?	102	·	·	·	·	·	·
O=C(c1nn2c(C(F)(F)F)cc(-c3ccco3)nc2c1Br)N1CCCc2ccccc21	·	·	·	15	·	·	2	105	107	107	108	90
CCOC(=O)c1cccc(NC(=O)Cn2c(CC(=O)NC)nc3ccccc32)c1	191*[activator]	18	122	10	116	172*[activator]	-2	102	109	105	105	117
Clc1ccc(C2=CSC3=NCCN23)cc1Cl	-14*	0	18*	11	-0.4*	-19*	0	102	91	100	98	104
CC(C)Sc1nc2ccc(N3C(=O)C4CCCCC4C3=O)cc2s1 (stereo not drawn)	21*	2	65	10	89	88	-4	114	108	120	107	116	RGS-Gao=88*
COc1ccc(CCNC(=O)COc2ncnc3cc([N+](=O)[O-])ccc23)cc1	101	11	100	11	98	100	·	·	·	·	·	·
Cc1c(N2C(=O)CSC2c2ccc([N+](=O)[O-])cc2)c(=O)n(-c2ccccc2)n1C (stereo not drawn)	165	43	115	·	?	164*[activator]	1	103	102	101	101	104
